Values joined by “and” are separate entries in the source; they are usually repeats but may differ in a detail not shown here. Equal entries are not always repeated. A number with no mark means an inactive call. Active and inactive are the calls of the source.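 The calls were made as follows, unless noted: active = thallium flux through the channel raised or lowered by more than 3 SD from vehicle-only wells, actives on both sides; inactive = the rest.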
How the values were obtained:
[1] = galactose survival enhancers in mitochondrial complex I cybrids – cell-based, galactose medium, ATP luminescence, primary screen (AID 1645843;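 active = z-score of at least 1.8 in each of two replicates, scored against plate mean and spread of sample wells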;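 also: positive z means more ATP and so rescue of galactose-driven cybrid death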); details: complex I mutant cybrid cells, 72 h, active compounds read high
F380Y = test: BK channel mutant inhibitors and activators – cell-based, U2OS BacMam, thallium flux, beta subunits, selectivity assay, profiling panel (AID 1259406); details: U2OS BacMam BK variants, at 30 µM;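 also: initial slope of Thallos dye fluorescence rise after thallium is added; log ratio against the mean of 0.3% DMSO vehicle wells on the same plate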
F380Y/beta1 = test: as above; details: U2OS BacMam BK variants, at 30 µM
[2] = molecular target: NAD(+) hydrolase SARM1 (Homo sapiens) (UniProt Q6SZW1); test: blocking NAD cleavage by SARM1 SAM-TIR – cell lysate, NAD-Glo luminescence (AID 1508614;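 active = compound whose remaining NAD level is above about 45 nM, limit read from the data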;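 also: higher remaining NAD means stronger inhibition of SARM1 NADase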); details: SAM-TIR HEK293T lysate NADase, at 1 µM, active compounds read high
[3] = molecular target: Mitogen-activated protein kinase 7 (Homo sapiens) (UniProt Q13164); test: Gal4-ERK5 driven luciferase induction – cell-based, HTS, primary screen (AID 1508626;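 active = luciferase signal above three times the same-plate solvent-only control wells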;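 also: luciferase driven by Gal4-ERK5 fusion binding five Gal4 sites before minimal TATA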); details: HeLa Gal4-ERK5 transactivation, 18 h, at 5 µM, active compounds read high
Mitogen-activated protein kinase 7 (Homo sapiens), sequence (Q13164 whole entry, looked up, the tested form may be a part): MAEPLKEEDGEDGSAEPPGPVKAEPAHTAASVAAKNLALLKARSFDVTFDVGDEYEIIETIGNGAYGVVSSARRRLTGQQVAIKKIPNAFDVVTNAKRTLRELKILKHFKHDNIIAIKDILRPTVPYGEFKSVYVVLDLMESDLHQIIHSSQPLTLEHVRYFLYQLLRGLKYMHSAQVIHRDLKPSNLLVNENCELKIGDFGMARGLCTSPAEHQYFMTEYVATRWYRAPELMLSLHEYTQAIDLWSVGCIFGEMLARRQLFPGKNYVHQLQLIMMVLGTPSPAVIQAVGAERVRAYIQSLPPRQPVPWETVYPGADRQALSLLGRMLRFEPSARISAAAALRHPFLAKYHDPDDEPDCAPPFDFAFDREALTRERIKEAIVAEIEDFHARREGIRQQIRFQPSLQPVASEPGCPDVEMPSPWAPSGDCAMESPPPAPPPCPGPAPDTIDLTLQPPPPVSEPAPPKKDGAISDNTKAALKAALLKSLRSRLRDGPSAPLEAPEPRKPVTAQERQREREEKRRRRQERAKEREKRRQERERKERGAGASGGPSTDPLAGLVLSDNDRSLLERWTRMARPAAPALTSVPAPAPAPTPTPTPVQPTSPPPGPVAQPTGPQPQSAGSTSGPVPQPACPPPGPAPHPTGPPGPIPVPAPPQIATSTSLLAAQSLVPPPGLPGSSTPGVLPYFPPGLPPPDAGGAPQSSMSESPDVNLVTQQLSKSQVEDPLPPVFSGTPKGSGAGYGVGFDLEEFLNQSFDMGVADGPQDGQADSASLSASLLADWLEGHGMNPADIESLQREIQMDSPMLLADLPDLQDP

NAD(+) hydrolase SARM1 (Homo sapiens), sequence (Q6SZW1 whole entry, looked up, the tested form may be a part): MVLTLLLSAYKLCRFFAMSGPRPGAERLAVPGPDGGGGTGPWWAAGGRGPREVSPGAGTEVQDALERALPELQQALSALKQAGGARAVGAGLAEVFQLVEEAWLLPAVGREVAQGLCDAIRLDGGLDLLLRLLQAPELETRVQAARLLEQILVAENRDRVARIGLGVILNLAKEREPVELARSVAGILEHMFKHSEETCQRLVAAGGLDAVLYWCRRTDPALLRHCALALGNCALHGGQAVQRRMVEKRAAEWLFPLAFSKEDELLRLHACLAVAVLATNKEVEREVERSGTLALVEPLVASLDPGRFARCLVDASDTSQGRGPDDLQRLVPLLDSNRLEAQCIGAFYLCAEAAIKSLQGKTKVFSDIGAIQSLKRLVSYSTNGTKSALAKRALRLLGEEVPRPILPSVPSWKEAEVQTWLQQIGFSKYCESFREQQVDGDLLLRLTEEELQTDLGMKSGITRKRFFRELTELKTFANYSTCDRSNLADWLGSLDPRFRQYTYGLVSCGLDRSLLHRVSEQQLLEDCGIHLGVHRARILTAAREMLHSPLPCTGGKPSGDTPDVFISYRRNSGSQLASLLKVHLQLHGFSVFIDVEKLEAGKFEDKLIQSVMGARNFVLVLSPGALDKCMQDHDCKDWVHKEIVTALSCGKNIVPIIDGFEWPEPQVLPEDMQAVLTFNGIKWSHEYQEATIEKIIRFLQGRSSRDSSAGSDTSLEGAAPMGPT

Structure (SMILES) | z-score [1] | log fold change Tl+ flux (F380Y) | log fold change Tl+ flux (F380Y/beta1) | remaining NAD [2] | luciferase signal [3]
COCc1c(C(C)C)nc(C(C)C)c(/C=C/[C@@H](O)C[C@@H](O)CC(=O)O)c1-c1ccc(F)cc1 | -2.23 | 0.216 (active) | 0.473 (active) |  | 
Cc1cn([C@H]2C=C[C@@H](CO)O2)c(=O)[nH]c1=O | 0.32 and 1.07 | -0.00288 and 0.0465 | 0.0156 and 0.0441 | 21 nM | 
COc1cc(C(=O)NC2CCCNC2)cc(OC)c1OC (stereo unspecified) | 0.125 | -0.0595 | -0.0621 |  | 
COc1ccc(CN2CCN(C(c3ccc(F)cc3)c3ccc(F)cc3)CC2)c(OC)c1OC | -1.88 and -2.46 | -0.0546 | 0.0295 | 10 nM | 
Nc1nc(F)nc2c1ncn2[C@@H]1O[C@H](CO)[C@@H](O)[C@@H]1O | 0.045 and -0.22 | 0.0242 | -0.00658 |  | 
O=c1[nH]cnc2c1ncn2[C@H]1CC[C@@H](CO)O1 | 0.385 | -0.00984 | -0.0163 |  | 
CC(Cc1ccccc1)(NC(=O)CN)c1ccccc1 (stereo unspecified) | 0.32 and -0.22 | 0.0343 | 0.0342 |  | 
CCCN[C@H]1CCc2nc(N)sc2C1 | 0.97 | 0.0634 and -0.0393 | 0.0248 |  | 
C[C@@H]1CN(CCCn2c3ccccc3c3ccccc32)C[C@H](C)N1 | -0.695 | 0.145 (active) | 0.208 (active) |  | 
NCC1CCC(C(=O)Oc2ccc(CCC(=O)O)cc2)CC1 (stereo unspecified) | 0.62 | -0.0268 | -0.0246 |  | 
OCc1cccnc1 | 0.275 | -0.0134 | -0.0115 | 10 nM | 
Cc1nc(-c2ccc(OCC(C)C)c(C#N)c2)sc1C(=O)O |  |  |  | 10 nM | 
COc1cc(C)nc(-n2nc(C)cc2OC)n1 | 0.61 | -0.0134 | -0.00765 |  | 
NC1CCN(c2nc3c(cc2F)c(=O)c(C(=O)O)cn3-c2ccc(F)cc2F)C1 (stereo unspecified) | 0.62 and -0.04 | -0.0112 | 0.0192 |  | 
CN1[C@@H]2CC[C@H]1CC(OC(=O)C(O)c1ccccc1)C2 (stereo partly specified) |  |  |  | 10 nM | 40 AU
CC1CCN(CCCC(=O)c2ccc(F)cc2)CC1 | 0.28 and -0.14 | 0.0312 |  |  | 
CCCCCC(C)N (stereo unspecified) |  |  |  | 10 nM | 
CN(C)CCCSc1ccccc1NC(=O)/C=C/c1ccccc1 | -0.09 and 0.525 | 0.0773 |  |  | 
Cn1c(NCCN(CCO)CCCc2ccc([N+](=O)[O-])cc2)cc(=O)n(C)c1=O | 0.115 and 0.85 | -0.0604 | -0.0554 |  | 
COc1ccc(CC2c3cc(OC)c(OC)cc3CC[N+]2(C)CCC(=O)OCCCCCOC(=O)CC[N+]2(C)CCc3cc(OC)c(OC)cc3C2Cc2ccc(OC)c(OC)c2)cc1OC (stereo unspecified) | -0.89 and 0.01 | -0.0106 |  | 10 nM | 
COc1cc2c(N3CCN(C(=O)Nc4ccc(OC(C)C)cc4)CC3)ncnc2cc1OCCCN1CCCCC1 |  |  |  | 10 nM | 
CCC(C)n1ncn(-c2ccc(N3CCN(c4ccc(OC[C@H]5CO[C@](Cn6cncn6)(c6ccc(Cl)cc6Cl)O5)cc4)CC3)cc2)c1=O (stereo partly specified) |  |  |  | 10 nM | 
O=C(c1ccc(F)cc1)C1CCN(CCn2c(=S)[nH]c3ccccc3c2=O)CC1 | -0.715 and -0.61 | 0.0153 | 0.00744 |  | 
